Experimental data as given in PubChem BioAssay (EPA / NIEHS).
Calls of active or inactive are those of the source. How the source made its calls: active means hit-call score of the fitted dose curve at least 0.9, where 1 is the maximum; inactive means score below 0.9.

How the values were obtained:
[1] = ATG_AP_1_CIS: Attagene CIS-FACTORIAL HepG2 Assay for human Activator Protein 1 (AP-1) (AID 2282931); settings: HepG2 Attagene cis-factorial AP-1 reporter mRNA; actives raise or lower the signal
Summary of the method: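 Fluorescence of labelled PCR fragments separated by capillary electrophoresis gives reporter mRNA levels. HepG2 with transfected cis-regulated reporter units, 24 h exposure; DMSO serves as baseline for bidirectional curve fits.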

[2] = ATG_AP_2_CIS: Attagene CIS-FACTORIAL HepG2 Assay for human Activator Protein 2 (AP-2) (AID 2282932); settings: HepG2 AP-2 cis-reporter, Attagene transcription factor profiling; actives raise or lower the signal
Summary of the method: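 Transiently transfected HepG2 cells are exposed to chemical for 24 h. Reporter transcripts are then measured as fluorescence following RT-PCR and capillary separation, and gain- or loss-of-signal is fitted relative to DMSO.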

[3] = ATG_BRE_CIS: Attagene CIS-FACTORIAL HepG2 Assay for human Bone Morphogenetic Protein (BMP) Response Element (BRE) (AID 2282933); settings: HepG2 BMP response element reporter, Attagene transcription factor profiling; actives raise or lower the signal
Summary of the method: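 Gain- or loss-of-signal was derived by bidirectional fitting against DMSO controls. The signal came from reporter mRNA, measured by RT-PCR and capillary electrophoresis, in HepG2 cells transiently carrying multiple reporter units and dosed for 24 h.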

[4] = target: Retinoic acid receptor alpha (Homo sapiens) (UniProt P10276); assay: ATG_DR5_RAR_CIS: Attagene CIS-FACTORIAL HepG2 Assay for human Retinoic Acid Receptor Alpha (RARE), DR5 submotif (AID 2282934); settings: HepG2 Attagene cis-factorial RARE DR5 reporter, mRNA; actives raise or lower the signal
Chain of Retinoic acid receptor alpha (Homo sapiens) (P10276 whole entry, looked up): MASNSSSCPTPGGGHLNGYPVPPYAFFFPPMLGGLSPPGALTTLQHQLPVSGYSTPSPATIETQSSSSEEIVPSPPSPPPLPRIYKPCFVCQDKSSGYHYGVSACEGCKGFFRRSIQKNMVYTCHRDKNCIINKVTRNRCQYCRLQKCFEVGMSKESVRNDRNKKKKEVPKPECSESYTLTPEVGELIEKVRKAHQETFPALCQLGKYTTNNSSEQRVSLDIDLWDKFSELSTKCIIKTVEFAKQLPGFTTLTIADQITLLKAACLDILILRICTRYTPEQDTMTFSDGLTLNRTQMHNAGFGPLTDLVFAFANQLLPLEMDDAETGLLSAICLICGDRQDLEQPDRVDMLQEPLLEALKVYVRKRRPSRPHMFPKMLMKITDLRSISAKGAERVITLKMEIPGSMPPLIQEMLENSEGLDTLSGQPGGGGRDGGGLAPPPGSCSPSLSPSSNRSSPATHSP
Summary of the method: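 Transient MRTU transfection of HepG2; 24 h compound treatment; TriZol RNA, oligo(dT) RT, PCR, FAM labelling, capillary electrophoresis. Bidirectional fit vs DMSO. Endogenous TF activity at DR5 RARE.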

[5] = target: Transcription factor E2F1 (Homo sapiens) (UniProt Q01094); assay: ATG_E2F_CIS: Attagene CIS-FACTORIAL HepG2 Assay for human E2F Transcription Factor 1 (AID 2282935); settings: HepG2 Attagene cis-reporter, E2F reporter RNA transcripts; actives raise or lower the signal
Chain of Transcription factor E2F1 (Homo sapiens) (Q01094 whole entry, looked up): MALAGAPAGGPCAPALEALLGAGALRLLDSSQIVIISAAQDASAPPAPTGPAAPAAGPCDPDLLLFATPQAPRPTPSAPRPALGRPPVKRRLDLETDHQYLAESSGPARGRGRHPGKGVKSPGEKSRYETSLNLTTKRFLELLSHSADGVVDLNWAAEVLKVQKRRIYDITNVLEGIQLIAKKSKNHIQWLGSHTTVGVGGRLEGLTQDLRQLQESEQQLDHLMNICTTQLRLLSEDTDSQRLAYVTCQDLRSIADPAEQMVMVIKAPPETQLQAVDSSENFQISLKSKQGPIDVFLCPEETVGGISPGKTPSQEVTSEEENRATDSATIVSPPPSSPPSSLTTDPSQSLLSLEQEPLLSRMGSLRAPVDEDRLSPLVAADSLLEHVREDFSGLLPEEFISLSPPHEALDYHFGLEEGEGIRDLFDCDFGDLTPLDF
Summary of the method: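 Fluorescent RT-PCR products, digested with HpaI for 2 h at 37 C, are separated by capillary electrophoresis. Source RNA comes from transfected HepG2 cultures treated for 24 h.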

[6] = ATG_E_Box_CIS: Attagene CIS-FACTORIAL HepG2 Assay for human Enhancer Box (E-box) (AID 2282936); settings: HepG2 E-box cis-reporter transcription, actives raise or lower the signal
Summary of the method: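 Fluorescent reporter fragments separated by capillary electrophoresis gave the signal; mRNA came from HepG2 cells transfected with cis-element reporters and treated 24 h. Curves fitted bidirectionally relative to DMSO controls.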

[7] = ATG_M_61_CIS: Attagene CIS-FACTORIAL HepG2 Assay for M61 Transcription Factor (Internal Marker) (AID 2282937); settings: HepG2 Attagene CIS-FACTORIAL M61 internal marker reporter; actives raise or lower the signal
Summary of the method: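 This endpoint serves as an internal background control within a multiplexed HepG2 cis-reporter panel. Cells are exposed for 24 h; reporter mRNA is amplified, fluorescently labelled and sized by capillary electrophoresis, with DMSO as negative control.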

[8] = ATG_EGR_CIS: Attagene CIS-FACTORIAL HepG2 Assay for human Early Growth Response 1 (EGR1) (AID 2282938); settings: HepG2 Attagene CIS-FACTORIAL EGR reporter mRNA; actives raise or lower the signal
Summary of the method: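 HepG2, transient MRTU transfection (cis promoters), 24 h compound. RNA → RT (oligo-dT) → PCR → 6-FAM labelling → HpaI cut → CE fluorescence. Bidirectional fit, DMSO baseline.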

[9] = ATG_M_19_CIS: Attagene CIS-FACTORIAL HepG2 Assay for M19 Transcription Factor (Internal Marker) (AID 2282939); settings: HepG2 Attagene CIS-FACTORIAL M19 internal marker reporter; actives raise or lower the signal
Summary of the method: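 Following a 24 h exposure, RNA from transfected HepG2 cells was reverse-transcribed, PCR-amplified with reporter-specific primers, end-labelled with 6-FAM and HpaI-digested before capillary separation. Values represent gain or loss versus DMSO.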

[10] = ATG_ERE_CIS: Attagene CIS-FACTORIAL HepG2 Assay for Estrogen Response Element (ERE) (AID 2282940); settings: HepG2 ERE cis-reporter, Attagene RNA transcript; actives raise or lower the signal
Summary of the method: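 HepG2, transient cis-reporter units, 24 h exposure. RNA isolated, oligo(dT) RT, reporter-specific PCR, FAM extension, HpaI cut, CE detection. Gain/loss-of-signal vs DMSO.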

[11] = ATG_Ets_CIS: Attagene CIS-FACTORIAL HepG2 Assay for human Erythroblast Transformation Specific (ETS) (AID 2282941); settings: HepG2 ETS cis-reporter transcription, actives raise or lower the signal
Summary of the method: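 RT-PCR/capillary electrophoresis fluorescence read-out of reporter mRNA; HepG2 transient multi-reporter transfection; 24 h compound exposure; gain or loss of signal fitted bidirectionally relative to DMSO.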

[12] = target: Hepatocyte nuclear factor 3-beta (Homo sapiens) (UniProt Q9Y261); assay: ATG_FoxA2_CIS: Attagene CIS-FACTORIAL HepG2 Assay for human Forkhead box A2 (FOXA2) (AID 2282942); settings: HepG2 cis-reporter transcription factor activity, 24 h; actives raise or lower the signal
Chain of Hepatocyte nuclear factor 3-beta (Homo sapiens) (Q9Y261 whole entry, looked up): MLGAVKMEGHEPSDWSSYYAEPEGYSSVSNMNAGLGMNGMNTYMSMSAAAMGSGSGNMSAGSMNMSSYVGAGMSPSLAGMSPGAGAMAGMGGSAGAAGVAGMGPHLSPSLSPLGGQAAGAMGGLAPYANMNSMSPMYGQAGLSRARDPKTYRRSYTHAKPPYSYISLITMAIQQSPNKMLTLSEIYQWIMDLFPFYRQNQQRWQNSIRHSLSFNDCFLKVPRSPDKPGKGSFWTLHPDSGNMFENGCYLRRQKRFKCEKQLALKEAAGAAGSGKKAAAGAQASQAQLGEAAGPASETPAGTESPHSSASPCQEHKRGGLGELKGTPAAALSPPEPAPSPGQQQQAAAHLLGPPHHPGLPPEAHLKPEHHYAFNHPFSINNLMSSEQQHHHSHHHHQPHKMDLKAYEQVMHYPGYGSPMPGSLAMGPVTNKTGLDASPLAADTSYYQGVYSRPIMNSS
Summary of the method: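 Cells: HepG2, transient multiplex reporter transfection. Exposure 24 h. Detection: reporter-specific RT-PCR, fluorescent labelling, restriction digest, capillary electrophoresis. Analysis: bidirectional curve fit, DMSO as negative control.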

[13] = ATG_FoxO_CIS: Attagene CIS-FACTORIAL HepG2 Assay for human Forkhead box O (FoxO) (AID 2282943); settings: HepG2 Attagene cis-reporter, FoxO element, mRNA; actives raise or lower the signal
Summary of the method: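 HepG2, transient MRTU transfection (cis element, endogenous TFs). Dose 24 h. TriZol RNA → oligo(dT) RT → PCR → 6-FAM primer extension → HpaI cut → CE. Gain/loss vs DMSO.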

[14] = ATG_GATA_CIS: Attagene CIS-FACTORIAL HepG2 Assay for human GATA Binding Protein (AID 2282944); settings: HepG2 GATA cis-element reporter, Attagene multiplex mRNA; actives raise or lower the signal
Summary of the method: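 DMSO serves as negative control and baseline for bidirectional fitting of reporter mRNA changes. HepG2 cells bearing transiently transfected cis-promoter reporters were exposed 24 h; transcripts detected via RT-PCR and capillary electrophoresis.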

[15] = ATG_GLI_CIS: Attagene CIS-FACTORIAL HepG2 Assay for human Zinc Finger Protein GLI1 (AID 2282945); settings: HepG2, Attagene cis-factorial reporter mRNA, GLI element; actives raise or lower the signal
Summary of the method: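 Bidirectional curve fits relative to DMSO, using reporter mRNA levels from RT-PCR plus capillary electrophoresis. Cells were HepG2 transiently carrying cis-regulated reporter constructs, harvested 24 h after dosing.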

[16] = ATG_ISRE_CIS: Attagene CIS-FACTORIAL HepG2 Assay for human Interferon Regulatory Factor 1 (IRF1) binding to an Interferon-Stimulated Response Element (ISRE) (AID 2282948); settings: HepG2 ISRE cis-reporter (Attagene), mRNA transcription readout; actives raise or lower the signal
Summary of the method: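 Read-out: fluorescent RT-PCR products resolved by capillary electrophoresis, reporting endogenous transcription factor activity via ISRE-driven reporter mRNA in transfected HepG2 cells dosed for 24 h; gain or loss fitted relative to DMSO.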

[17] = ATG_M_32_CIS: Attagene CIS-FACTORIAL HepG2 Assay for M32 Transcription Factor (Internal Marker) (AID 2282949); settings: HepG2 Attagene cis-factorial M32 reporter, mRNA; actives raise or lower the signal;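 further: background control marker of the multiplexed CIS panel rather than a real target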
Summary of the method: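 Using DMSO as baseline, bidirectional curve fits were applied to reporter mRNA signals. These came from transiently transfected HepG2 cells exposed for 24 h, with RNA analysed by RT-PCR, FAM primer extension, HpaI digestion and CE.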

[18] = ATG_M_06_CIS: Attagene CIS-FACTORIAL HepG2 Assay for M06 Transcription Factor (Internal Marker) (AID 2282950); settings: HepG2 Attagene CIS-FACTORIAL M06 internal marker reporter; actives raise or lower the signal
Summary of the method: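 Fluorescence-labelled RT-PCR products from cis-promoter reporter units, cut with HpaI and resolved by capillary electrophoresis, give the signal. Cells are human HepG2, dosed for 24 h. Serves as background control, fitted relative to DMSO.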

[19] = ATG_GRE_CIS: Attagene CIS-FACTORIAL HepG2 Assay for human Glucocorticoid Response Elements (GRE) (AID 2282947); settings: HepG2 GRE cis-reporter, Attagene multiplex mRNA; actives raise or lower the signal
Summary of the method: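 Multiplexed cis-reporter mRNA induction, HepG2, 24 h post-dose. RT-PCR, FAM-labelled, HpaI-digested amplicons by CE. Bidirectional fit vs DMSO.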

[20] = target: Bile acid receptor (Homo sapiens) (UniProt Q96RI1); assay: ATG_IR1_CIS: Attagene CIS-FACTORIAL HepG2 Assay for human Nuclear Receptor Subfamily 1 Group H Member 4 (NR1H4), IR1 submotif (AID 2282946); settings: IR1 reporter transcription, actives raise or lower the signal
Chain of Bile acid receptor (Homo sapiens) (Q96RI1 whole entry, looked up): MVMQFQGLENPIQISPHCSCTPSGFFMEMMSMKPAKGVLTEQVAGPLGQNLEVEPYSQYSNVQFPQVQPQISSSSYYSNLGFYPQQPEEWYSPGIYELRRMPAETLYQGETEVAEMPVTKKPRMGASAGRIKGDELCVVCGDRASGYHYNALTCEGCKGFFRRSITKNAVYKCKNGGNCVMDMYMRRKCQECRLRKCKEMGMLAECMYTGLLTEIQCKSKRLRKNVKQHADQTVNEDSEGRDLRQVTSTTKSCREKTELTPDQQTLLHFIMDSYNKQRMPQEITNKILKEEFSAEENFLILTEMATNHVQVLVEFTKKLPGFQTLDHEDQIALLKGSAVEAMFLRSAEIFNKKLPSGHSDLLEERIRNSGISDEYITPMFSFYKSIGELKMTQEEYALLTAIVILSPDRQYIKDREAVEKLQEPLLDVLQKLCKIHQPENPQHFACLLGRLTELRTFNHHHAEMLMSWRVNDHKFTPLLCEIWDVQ
Summary of the method: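 HepG2 cells transiently transfected with multiplexed cis-element reporter units read endogenous transcription factor activity. After 24 h compound exposure, reporter mRNA was quantified by RT-PCR, fluorescent labelling, HpaI digestion and capillary electrophoresis; bidirectional fitting versus DMSO baseline.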

Measured: AC50

c1ccc(N=NNc2ccccc2)cc1
active: [1] 80 µM | [3] 123 µM | [8] 83.5 µM | [10] 26.3 µM | [12] 25.7 µM | [15] 163 µM
not listed: [19] | [20]
inactive: all other assays above

COP(=S)(OC)Oc1c(Cl)cc(C)cc1Cl
active: [10] 9.77 µM
not listed: [9] | [20]
inactive: all other assays above

Cl/C=C/Cl
not listed: [9] | [20]
inactive: all other assays above

COP(=S)(OC)Oc1ccc(Sc2ccc(OP(=S)(OC)OC)cc2)cc1
active: [3] 6.58 µM | [8] 29.8 µM
not listed: [19] | [20]
inactive: all other assays above

CCC[CH2][Sn]([CH2]CCC)([CH2]CCC)[O]C(=O)c1ccccc1
active: [3] 0.218 µM | [10] 0.0334 µM
not listed: [4] | [20]
inactive: all other assays above

CC(C)c1cccc(C(C)C)c1O
not listed: [19] | [20]
inactive: all other assays above

CCNc1nc(NC(C)(C)C)nc(SC)n1
active: [1] 152 µM | [6] 160 µM | [16] 100 µM
not listed: [9]
inactive: all other assays above

COc1cccc(C=O)c1
not listed: [9] | [20]
inactive: all other assays above
